Results taken from PubChem BioAssay AID1159580 (chemical genetic matrix, 2015).
Where “and” joins values, the source holds several entries; their conditions need not be identical. Identical values can stand only once. The whole screen tested about 5,500 compounds, of which about 2,000 (36%) were called active. Roughly 18% stayed inconclusive and do not appear here. Cut-off read from the data, not from the text of the source: active = normalized growth mostly below about 0.91 (no sharp cut-off); inconclusive = no clear call, values can overlap the other calls; inactive = mostly above about 0.92. The list shows a part of the results. Where a structure was tested more than once in an assay, its records may differ in their call.

Test: chemical genetic growth profiling, strain panel (AID 1159580);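 note: tested at 20 µM; growth read once vehicle control cultures reached saturation at 30 °C; 1 = growth at the plate median or of vehicle wells; lower values mean less growth of the strain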
Conditions: growth OD

Measured: normalized growth

Cc1cc(O)c2c(c1)C(=O)c1cc(O)cc(O)c1C2=O
inactive: S. cerevisiae deletion strains, locus YOL012C, strain htz1 0.486 | S. cerevisiae deletion strains, locus YPL241C, strain CIN2, stronger effect = lower value 0.986
active: S. cerevisiae deletion strains, locus YKL085W, strain MDH1, stronger effect = lower value 0.795 | S. cerevisiae deletion strains, locus YKL190W, strain CNB1, stronger effect = lower value 0.823 | S. cerevisiae deletion strains, locus YKR001C, strain vps1, stronger effect = lower value 0.309 | S. cerevisiae deletion strains, locus YLR039C, strain RIC1, stronger effect = lower value 0.313 | S. cerevisiae deletion strains, locus YLR058C, strain SHM2, stronger effect = lower value 0.834 | S. cerevisiae deletion strains, locus YLR102C, strain apc9, stronger effect = lower value 0.837 | S. cerevisiae deletion strains, locus YLR262C, strain YPT6, stronger effect = lower value 0.383 | S. cerevisiae deletion strains, locus YLR268W, strain sec22, stronger effect = lower value 0.474 | S. cerevisiae deletion strains, locus YLR330W, strain CHS5, stronger effect = lower value 0.708 | S. cerevisiae deletion strains, locus YLR342W, strain FKS1 (second series), stronger effect = lower value 0.553 | S. cerevisiae deletion strains, locus YLR371W, strain rom2, stronger effect = lower value 0.612 | S. cerevisiae deletion strains, locus YLR418C, strain cdc73, stronger effect = lower value 0.324 | S. cerevisiae deletion strains, locus YML016C, strain PPZ1, stronger effect = lower value 0.916 | S. cerevisiae deletion strains, locus YML032C, strain rad52, stronger effect = lower value 0.6 | S. cerevisiae deletion strains, locus YML124C, strain tub3, stronger effect = lower value 0.724 | S. cerevisiae deletion strains, locus YMR078C, strain ctf18, stronger effect = lower value 0.776 | S. cerevisiae deletion strains, locus YMR223W, strain ubp8, stronger effect = lower value 0.643 | S. cerevisiae deletion strains, locus YMR307W, strain GAS1, stronger effect = lower value 0.8 and 0.335 | S. cerevisiae deletion strains, locus YNL067W, strain RPL9B, stronger effect = lower value 0.782 | S. cerevisiae deletion strains, locus YNL128W, strain TEP1, stronger effect = lower value 0.713 | S. cerevisiae deletion strains, locus YNL153C, strain GIM3, stronger effect = lower value 0.439 and 0.847 | S. cerevisiae deletion strains, locus YNL175C, strain NOP13, stronger effect = lower value 0.732 | S. cerevisiae deletion strains, locus YNL197C, strain WHI3, stronger effect = lower value 0.727 | S. cerevisiae deletion strains, locus YNL224C, strain SQS1, stronger effect = lower value 0.861 | S. cerevisiae deletion strains, locus YNL233W, strain BNI4, stronger effect = lower value 0.63 | S. cerevisiae deletion strains, locus YNL250W, strain rad50, stronger effect = lower value 0.73 | S. cerevisiae deletion strains, locus YNL271C, strain bni1, stronger effect = lower value 0.782 | S. cerevisiae deletion strains, locus YNL298W, strain CLA4, stronger effect = lower value 0.716 | S. cerevisiae deletion strains, locus YNL307C, strain MCK1, stronger effect = lower value 0.59 | S. cerevisiae deletion strains, locus YNL322C, strain KRE1, stronger effect = lower value 0.832 | S. cerevisiae deletion strains, locus YNR052C, strain pop2, stronger effect = lower value 0.218 | S. cerevisiae deletion strains, locus YOL147C, strain pex11, stronger effect = lower value 0.402 | S. cerevisiae deletion strains, locus YOR061W, strain CKA2, stronger effect = lower value 0.834 | S. cerevisiae deletion strains, locus YOR069W, strain VPS5, stronger effect = lower value 0.796 | S. cerevisiae deletion strains, locus YOR083W, strain WHI5 (second series), stronger effect = lower value 0.422 | S. cerevisiae deletion strains, locus YOR136W, strain idh2, stronger effect = lower value 0.661 | S. cerevisiae deletion strains, locus YOR144C, strain elg1, stronger effect = lower value 0.759 | S. cerevisiae deletion strains, locus YOR184W, strain ser1, stronger effect = lower value 0.299 | S. cerevisiae deletion strains, locus YOR316C, strain cot1, stronger effect = lower value 0.83 | S. cerevisiae deletion strains, locus YPL055C, strain LGE1, stronger effect = lower value 0.556 | S. cerevisiae deletion strains, locus YPR119W, strain clb2, stronger effect = lower value 0.808 | S. cerevisiae deletion strains, locus YPR141C, strain kar3, stronger effect = lower value 0.868 | S. cerevisiae deletion strains, locus YPR163C, strain tif3, stronger effect = lower value 0.403 | S. cerevisiae deletion strains, locus YPR167C, strain met16, stronger effect = lower value 0.708 | S. cerevisiae deletion strains, strain wtn01, stronger effect = lower value 0.608 | S. cerevisiae strains, strain wild type, stronger effect = lower value 0.715
0.968 (inactive) and 0.787 (active): S. cerevisiae deletion strains, locus YMR263W, strain SAP30, stronger effect = lower value
